Laboratory results reported in the supplement of paper PMC11732987, “Enantioselective OTUD7B fragment discovery through chemoproteomics screening and high-throughput optimisation” (Communications Chemistry, 2025).

Tests used:
Assay in all cases: log2 ratio of Biotin-Ahx-Ub-VS probe labelling (fragment/DMSO); higher = less target engagement (more negative = stronger competition), active = hit call of the paper (q ≤ 0.05, log2 ratio ≤ -1)
Conditions in all cases: compound concentration: 200 uM; treatment time: 3 h
USP34 = USP34 (UniProt Q70CQ2)
In short: (§1)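 In triplicate, 495 µg of HEK293T lysate per sample was incubated with fragment at 200 µM or vehicle for 3 h. Biotin-Ahx-Ub-VS was then added to 0.5 µM final for 1 h, and labelled DUBs were captured with NeutrAvidin, digested with LysC and trypsin, and measured by diaPASEF LC-MS/MS. Data are average log2 fragment/vehicle ratios by unpaired t-test from global-median-normalised Spectronaut label-free quantities, restricted to proteins with ≥2 unique peptides.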

USP36 = biological target: T1, USP36 (UniProt Q9P275)
T1 sequence (whole entry): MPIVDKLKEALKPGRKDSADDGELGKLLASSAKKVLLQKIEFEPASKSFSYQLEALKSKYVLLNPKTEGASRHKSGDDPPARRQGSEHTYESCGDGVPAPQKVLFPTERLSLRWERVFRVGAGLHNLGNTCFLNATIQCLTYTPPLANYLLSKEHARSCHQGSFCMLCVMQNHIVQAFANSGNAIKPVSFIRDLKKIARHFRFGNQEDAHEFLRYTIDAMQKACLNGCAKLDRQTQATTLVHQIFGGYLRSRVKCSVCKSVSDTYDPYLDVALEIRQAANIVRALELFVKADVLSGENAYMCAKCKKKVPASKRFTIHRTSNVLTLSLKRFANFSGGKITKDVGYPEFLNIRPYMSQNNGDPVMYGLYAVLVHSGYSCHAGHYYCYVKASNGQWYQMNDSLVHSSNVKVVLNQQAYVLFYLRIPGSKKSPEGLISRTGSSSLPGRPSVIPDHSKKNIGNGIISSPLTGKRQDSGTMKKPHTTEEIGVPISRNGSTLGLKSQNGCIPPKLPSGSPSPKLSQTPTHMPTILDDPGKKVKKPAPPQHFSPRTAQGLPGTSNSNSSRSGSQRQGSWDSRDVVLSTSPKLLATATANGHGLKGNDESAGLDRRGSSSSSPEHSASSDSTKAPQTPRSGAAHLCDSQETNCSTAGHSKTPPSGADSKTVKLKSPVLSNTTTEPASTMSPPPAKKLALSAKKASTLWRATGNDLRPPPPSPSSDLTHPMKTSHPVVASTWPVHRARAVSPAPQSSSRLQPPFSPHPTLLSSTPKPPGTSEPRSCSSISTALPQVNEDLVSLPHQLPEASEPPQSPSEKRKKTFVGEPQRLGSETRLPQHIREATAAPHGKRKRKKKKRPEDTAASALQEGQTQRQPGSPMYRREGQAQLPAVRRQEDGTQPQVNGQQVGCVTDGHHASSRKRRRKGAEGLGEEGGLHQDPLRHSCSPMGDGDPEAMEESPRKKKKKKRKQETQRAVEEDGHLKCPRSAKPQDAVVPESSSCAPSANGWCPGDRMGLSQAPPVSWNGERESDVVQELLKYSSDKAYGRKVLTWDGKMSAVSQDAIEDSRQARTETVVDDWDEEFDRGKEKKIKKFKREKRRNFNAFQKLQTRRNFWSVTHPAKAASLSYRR
In short: as §1

USP38 = biological target: T2, USP38 (UniProt Q8NB14)
T2 sequence (whole entry): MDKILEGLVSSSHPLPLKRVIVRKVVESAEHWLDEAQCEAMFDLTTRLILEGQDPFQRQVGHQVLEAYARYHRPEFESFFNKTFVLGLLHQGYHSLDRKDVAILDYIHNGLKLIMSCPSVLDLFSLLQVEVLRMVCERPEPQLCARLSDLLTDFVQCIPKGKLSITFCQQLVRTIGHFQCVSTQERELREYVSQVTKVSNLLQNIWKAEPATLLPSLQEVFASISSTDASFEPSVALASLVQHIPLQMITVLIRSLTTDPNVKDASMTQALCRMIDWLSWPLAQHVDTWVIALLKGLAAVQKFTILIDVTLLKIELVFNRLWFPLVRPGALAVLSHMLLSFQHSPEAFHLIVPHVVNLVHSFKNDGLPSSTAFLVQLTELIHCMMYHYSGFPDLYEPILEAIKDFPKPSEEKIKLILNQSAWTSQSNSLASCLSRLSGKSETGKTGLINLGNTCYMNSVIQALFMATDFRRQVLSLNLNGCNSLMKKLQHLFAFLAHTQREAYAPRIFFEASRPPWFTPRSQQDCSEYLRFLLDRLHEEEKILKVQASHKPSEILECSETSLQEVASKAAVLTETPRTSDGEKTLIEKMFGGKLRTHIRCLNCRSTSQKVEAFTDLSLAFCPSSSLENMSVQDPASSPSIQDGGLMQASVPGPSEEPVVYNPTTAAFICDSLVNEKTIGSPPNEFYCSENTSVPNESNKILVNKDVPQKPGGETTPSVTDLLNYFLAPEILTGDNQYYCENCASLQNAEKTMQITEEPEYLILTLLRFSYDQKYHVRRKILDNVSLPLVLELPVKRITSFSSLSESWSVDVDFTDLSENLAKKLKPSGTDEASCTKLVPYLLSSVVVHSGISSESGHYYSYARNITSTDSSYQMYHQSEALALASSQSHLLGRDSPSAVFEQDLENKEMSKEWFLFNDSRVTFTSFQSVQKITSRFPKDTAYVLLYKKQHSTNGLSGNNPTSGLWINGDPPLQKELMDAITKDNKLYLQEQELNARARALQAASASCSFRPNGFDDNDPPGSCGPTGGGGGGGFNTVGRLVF
In short: as §1

USP39 = biological target: T3, USP39 (UniProt Q53GS9)
T3 sequence (whole entry): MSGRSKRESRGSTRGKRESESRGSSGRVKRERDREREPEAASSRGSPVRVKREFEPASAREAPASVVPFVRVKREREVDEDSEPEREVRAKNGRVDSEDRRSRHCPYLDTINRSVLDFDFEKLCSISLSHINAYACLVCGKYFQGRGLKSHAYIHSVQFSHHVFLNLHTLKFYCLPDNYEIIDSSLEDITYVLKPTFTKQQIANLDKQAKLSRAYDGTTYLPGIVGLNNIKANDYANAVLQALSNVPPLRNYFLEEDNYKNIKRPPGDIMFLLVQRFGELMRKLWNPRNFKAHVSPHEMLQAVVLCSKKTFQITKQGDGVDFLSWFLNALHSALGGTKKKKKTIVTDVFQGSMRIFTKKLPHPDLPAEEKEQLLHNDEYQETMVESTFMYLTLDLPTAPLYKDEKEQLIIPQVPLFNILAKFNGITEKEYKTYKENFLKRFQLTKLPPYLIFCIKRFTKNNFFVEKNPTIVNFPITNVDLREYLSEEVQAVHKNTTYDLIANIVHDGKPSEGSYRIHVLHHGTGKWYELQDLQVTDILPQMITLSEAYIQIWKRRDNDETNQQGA
In short: as §1

USP4 = biological target: T4, USP4 (UniProt Q13107)
T4 sequence (whole entry): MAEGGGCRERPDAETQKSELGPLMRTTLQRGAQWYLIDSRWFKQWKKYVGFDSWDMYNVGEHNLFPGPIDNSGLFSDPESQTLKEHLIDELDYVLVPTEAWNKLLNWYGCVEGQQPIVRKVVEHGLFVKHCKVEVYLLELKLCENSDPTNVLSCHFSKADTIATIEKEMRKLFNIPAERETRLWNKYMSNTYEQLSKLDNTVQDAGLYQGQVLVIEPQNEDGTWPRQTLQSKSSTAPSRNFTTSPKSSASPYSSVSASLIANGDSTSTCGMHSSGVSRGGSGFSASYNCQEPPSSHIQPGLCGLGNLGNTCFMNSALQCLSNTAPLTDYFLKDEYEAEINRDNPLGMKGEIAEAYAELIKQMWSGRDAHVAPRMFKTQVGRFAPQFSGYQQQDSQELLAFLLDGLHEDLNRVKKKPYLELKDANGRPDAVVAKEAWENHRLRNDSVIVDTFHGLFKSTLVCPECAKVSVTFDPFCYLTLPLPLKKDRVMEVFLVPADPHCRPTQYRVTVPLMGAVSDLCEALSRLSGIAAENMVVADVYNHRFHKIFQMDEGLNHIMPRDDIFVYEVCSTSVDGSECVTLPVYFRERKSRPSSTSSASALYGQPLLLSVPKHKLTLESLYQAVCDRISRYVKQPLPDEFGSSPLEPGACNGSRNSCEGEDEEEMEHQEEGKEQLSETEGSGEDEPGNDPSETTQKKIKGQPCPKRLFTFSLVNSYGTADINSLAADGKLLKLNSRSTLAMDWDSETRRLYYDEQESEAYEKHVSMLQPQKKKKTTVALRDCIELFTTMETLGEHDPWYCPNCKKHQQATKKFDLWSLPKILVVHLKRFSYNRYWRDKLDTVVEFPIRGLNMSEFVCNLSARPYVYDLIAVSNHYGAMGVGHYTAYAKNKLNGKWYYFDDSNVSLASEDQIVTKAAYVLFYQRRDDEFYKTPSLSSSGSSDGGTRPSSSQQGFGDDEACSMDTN
In short: as §1

Measured: log2 ratio of Biotin-Ahx-Ub-VS probe labelling

Chain of USP34 (Q70CQ2 whole entry, the tested form may be a part): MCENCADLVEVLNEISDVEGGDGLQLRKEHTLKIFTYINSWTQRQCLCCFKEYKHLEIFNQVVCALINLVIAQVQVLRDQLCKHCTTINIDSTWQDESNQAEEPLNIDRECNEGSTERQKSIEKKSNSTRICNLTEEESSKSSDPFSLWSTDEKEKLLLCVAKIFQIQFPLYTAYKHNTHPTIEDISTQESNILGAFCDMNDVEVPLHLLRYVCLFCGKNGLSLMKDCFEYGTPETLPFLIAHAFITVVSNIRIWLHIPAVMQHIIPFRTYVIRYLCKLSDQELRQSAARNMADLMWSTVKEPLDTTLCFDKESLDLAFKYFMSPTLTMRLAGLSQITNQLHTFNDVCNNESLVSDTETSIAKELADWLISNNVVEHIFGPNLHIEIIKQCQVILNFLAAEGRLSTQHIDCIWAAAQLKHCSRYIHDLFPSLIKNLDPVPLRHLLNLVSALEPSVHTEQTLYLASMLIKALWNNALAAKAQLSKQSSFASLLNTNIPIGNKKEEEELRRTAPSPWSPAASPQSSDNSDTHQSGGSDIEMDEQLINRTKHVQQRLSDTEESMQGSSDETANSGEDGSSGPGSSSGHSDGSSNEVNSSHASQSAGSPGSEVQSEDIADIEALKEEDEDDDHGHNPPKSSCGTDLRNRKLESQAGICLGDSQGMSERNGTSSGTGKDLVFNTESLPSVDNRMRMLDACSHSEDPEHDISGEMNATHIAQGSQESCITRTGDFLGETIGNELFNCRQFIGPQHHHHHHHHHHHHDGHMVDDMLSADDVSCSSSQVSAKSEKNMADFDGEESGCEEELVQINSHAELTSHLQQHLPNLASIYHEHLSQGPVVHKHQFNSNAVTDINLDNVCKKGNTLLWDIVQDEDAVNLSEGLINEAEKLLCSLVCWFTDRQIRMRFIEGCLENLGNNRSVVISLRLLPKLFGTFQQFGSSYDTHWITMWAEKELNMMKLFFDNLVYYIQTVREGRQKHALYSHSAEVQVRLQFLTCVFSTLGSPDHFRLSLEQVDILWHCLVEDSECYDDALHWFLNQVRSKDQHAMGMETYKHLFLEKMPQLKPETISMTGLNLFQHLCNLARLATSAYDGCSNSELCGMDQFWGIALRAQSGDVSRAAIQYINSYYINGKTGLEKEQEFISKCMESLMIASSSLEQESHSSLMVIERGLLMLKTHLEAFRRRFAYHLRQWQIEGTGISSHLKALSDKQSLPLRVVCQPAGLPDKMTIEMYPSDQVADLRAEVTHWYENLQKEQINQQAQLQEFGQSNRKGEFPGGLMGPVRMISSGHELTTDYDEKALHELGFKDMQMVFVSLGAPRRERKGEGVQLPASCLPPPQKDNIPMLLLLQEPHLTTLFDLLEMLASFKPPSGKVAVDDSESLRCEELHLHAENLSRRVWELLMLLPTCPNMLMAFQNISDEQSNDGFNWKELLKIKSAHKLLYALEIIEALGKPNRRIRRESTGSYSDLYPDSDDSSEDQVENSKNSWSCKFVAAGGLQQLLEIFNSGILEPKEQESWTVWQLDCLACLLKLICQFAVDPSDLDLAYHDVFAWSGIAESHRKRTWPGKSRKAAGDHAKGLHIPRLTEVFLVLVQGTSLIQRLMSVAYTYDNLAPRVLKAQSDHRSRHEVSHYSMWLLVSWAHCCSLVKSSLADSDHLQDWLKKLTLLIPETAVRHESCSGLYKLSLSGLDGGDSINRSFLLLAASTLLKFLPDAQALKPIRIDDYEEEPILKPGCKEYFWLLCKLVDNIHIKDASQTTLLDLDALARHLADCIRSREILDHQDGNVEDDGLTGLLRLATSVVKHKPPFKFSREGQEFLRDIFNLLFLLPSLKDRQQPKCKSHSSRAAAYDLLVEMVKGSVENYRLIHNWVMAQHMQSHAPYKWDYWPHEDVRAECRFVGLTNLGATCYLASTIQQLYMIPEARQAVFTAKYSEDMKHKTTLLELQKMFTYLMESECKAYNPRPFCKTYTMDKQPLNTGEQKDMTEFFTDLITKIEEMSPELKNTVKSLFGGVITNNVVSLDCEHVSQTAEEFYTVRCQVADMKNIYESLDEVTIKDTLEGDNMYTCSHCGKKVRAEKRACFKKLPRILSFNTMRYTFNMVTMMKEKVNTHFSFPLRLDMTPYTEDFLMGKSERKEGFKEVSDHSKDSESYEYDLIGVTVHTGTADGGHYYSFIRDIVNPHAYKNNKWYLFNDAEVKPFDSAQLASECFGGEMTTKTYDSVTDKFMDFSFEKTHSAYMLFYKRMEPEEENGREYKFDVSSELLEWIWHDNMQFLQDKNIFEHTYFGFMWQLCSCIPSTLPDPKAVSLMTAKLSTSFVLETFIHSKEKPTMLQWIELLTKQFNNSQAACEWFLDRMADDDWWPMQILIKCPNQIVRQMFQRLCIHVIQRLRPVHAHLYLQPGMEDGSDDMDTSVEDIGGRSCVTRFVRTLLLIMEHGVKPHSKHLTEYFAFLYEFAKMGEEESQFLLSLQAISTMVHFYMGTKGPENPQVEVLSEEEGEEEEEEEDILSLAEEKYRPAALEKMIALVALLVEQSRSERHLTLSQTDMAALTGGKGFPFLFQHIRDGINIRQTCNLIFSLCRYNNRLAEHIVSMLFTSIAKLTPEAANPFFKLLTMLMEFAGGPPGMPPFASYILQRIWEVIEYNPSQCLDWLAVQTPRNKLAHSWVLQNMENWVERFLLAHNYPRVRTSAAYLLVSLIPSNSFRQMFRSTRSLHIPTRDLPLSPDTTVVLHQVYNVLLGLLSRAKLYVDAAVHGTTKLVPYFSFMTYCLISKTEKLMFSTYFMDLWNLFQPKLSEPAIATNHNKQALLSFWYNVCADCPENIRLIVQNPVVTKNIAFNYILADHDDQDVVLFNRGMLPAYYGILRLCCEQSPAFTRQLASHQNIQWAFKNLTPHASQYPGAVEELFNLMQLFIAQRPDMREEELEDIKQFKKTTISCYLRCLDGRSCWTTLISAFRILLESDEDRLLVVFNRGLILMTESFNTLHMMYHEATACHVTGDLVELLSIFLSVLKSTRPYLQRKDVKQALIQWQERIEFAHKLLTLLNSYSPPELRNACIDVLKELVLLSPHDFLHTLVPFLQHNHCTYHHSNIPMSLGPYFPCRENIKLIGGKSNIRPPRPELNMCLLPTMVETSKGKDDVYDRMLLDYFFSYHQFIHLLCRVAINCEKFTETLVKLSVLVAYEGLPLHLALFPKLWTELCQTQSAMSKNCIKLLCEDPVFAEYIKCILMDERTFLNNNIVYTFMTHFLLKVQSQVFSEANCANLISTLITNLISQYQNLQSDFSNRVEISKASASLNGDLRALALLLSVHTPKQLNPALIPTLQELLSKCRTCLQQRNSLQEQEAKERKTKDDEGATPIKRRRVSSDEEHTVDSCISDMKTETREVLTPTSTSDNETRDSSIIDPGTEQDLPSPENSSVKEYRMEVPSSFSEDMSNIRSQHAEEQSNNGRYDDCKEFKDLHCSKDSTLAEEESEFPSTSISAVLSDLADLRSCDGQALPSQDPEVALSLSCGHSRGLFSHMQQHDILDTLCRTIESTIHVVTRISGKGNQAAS

O=C(CCl)N1CCN(c2nc3ccccc3o2)CC1
inactive: USP34 -0.0431 | USP36 -0.047 | USP38 -0.41 | USP39 -0.00936 | USP4 -0.445
